# aSyn UTR act: Activators working through SNCA 5'UTR binding (MLPCN). actives 7.1% (n = 300,000). activity score, % (tested at 7.5 µM), hits read low. alpha-synuclein 5'UTR reporter, activators screen. AID 1814; in the data active = activity score below about -60%
# An asterisk follows results filed as active. Only a sample is shown.
SMILES,aSyn UTR act
COc1ccccc1C(=O)N/N=C/c1ccc2c(c1)OCO2,-173*
COc1cc(SC)ccc1C(=O)Nc1nc2ccccc2[nH]1,131
O=C(Nc1cccc(O)c1)c1cccc(S(=O)(=O)N2CCCCCC2)c1,-85*
Cc1csc(NC(=O)c2cccs2)n1,-112*
COc1cccc2cc(C(=O)Nc3cccc(C)n3)c(=O)oc12,-167*
CCCc1nn(C)c(C(=O)Nc2cccc(C)c2)c1Cl,-123*
O=C(CCS(=O)(=O)c1ccccc1)N(CCCN1CCOCC1)c1nc2ccccc2s1,-106*
COCCNC(=S)Nc1ccc(N2CCCCC2)cc1,-173*
COC(=O)N/N=C\c1ccccc1OC/C=C/c1ccccc1,-123*
Cc1cccc(NC(=O)c2cc(-c3c(C)cc(C)cc3O)n[nH]2)c1,-123*
O=C(CCl)NCCN1C(=O)S/C(=C\c2cccnc2)C1=O,-99*
C/C(=N\Nc1nc2ccccc2[nH]1)c1ccc(C)o1,-237*
CCC(c1nnc(SCc2nc3ccccc3s2)n1Cc1ccccc1)N(C)C (centres undefined),-101*
Cc1ccc2c(Cl)c(C(=O)Nc3cccnc3)sc2c1,-73*
O=C(Nc1ccccc1)Nc1nnc(-c2ccccc2)s1,-162*
Cc1ccc(Cl)c(OCC(=O)Nc2ccc3c(c2)OCCO3)c1,-146*
O=C1N=C(N2CCCCC2)S/C1=C\c1ccc(Cl)cc1,-150*
CC[C@@]1(O)C(=O)OCc2c1cc1n(c2=O)Cc2cc3c(N)cccc3nc2-1,103
Cc1cc(C)cc(C(=O)NC(=S)Nc2ccc3c(c2)OCCO3)c1,-219*
Cc1ccc(C#N)c(SCc2nnc(-c3ccc(Cl)cc3)o2)n1,90
COc1ccc(OC)c(-c2csc(NC(=O)C3=NN(c4ccccc4)C(=O)CC3)n2)c1,-129*
Oc1cccc(NC(=S)N=Nc2c(O)[nH]c3ccccc23)c1,-158*
Cn1cccc1C(=O)NNC(=O)c1ccccc1Br,-97*
FC(F)Oc1ccccc1/C=N/Nc1nc2ccccc2o1,-165*
CCOc1ccc2nc(/N=C/c3c(C)[nH]n(-c4ccc(C)cc4)c3=O)sc2c1,-143*
SMILES,aSyn UTR act
COc1ccc(-c2cc3ccccc3oc2=O)cc1NC(=O)c1ccc([N+](=O)[O-])o1,-240*
O=C(COc1ccccc1)NCCSc1ccccc1,-99*
O=C1C(C=Nc2ccccc2)=C(O)c2ccccc21,-78*
CCC(=O)N1CCN(c2nc3ccccc3s2)CC1,-105*
Cc1nc(SCC(=O)Nc2nc3ccccc3s2)c(C#N)c(C)c1C,100
Cc1ccc(NC(=O)c2ccc(CSc3nnc(C)s3)cc2)c(C)c1,-68*
CCOC(=O)N/N=C\c1ccccc1OC/C=C/c1ccccc1,-95*
CNc1cnn(-c2ccc(C)cc2)c(=O)c1Cl,-86*
COc1ccc(CNC(=O)c2noc3c2CCCC3)cc1,-103*
CCCCOc1ccc(-c2csc(N)n2)cc1[N+](=O)[O-],-141*
O=C(Nc1cc2cc([N+](=O)[O-])ccc2oc1=O)c1cccs1,-76*
O=[N+]([O-])c1cccc(-c2cn3ccccc3n2)c1,-93*
Cc1cc2nc(-c3cccnc3SCC(=O)NCc3ccco3)[nH]c2cc1C,-145*
COc1ccc2nc(Nc3ccc4c(c3)OCO4)sc2c1,-160*
Cc1cc2nc(-c3ccc(SCC(=O)N4CCN(C(=O)c5ccco5)CC4)nc3)[nH]c2cc1C,-88*
Cc1ccc(/C(N)=N/OC(=O)CSc2ccccc2)cc1,-185*
CN(/N=C/c1cc(Br)cc(Br)c1O)c1cccc(C(F)(F)F)n1,70
Cc1c(O)ccc(C(=O)COc2ccc(F)cc2)c1O,-154*
COc1cc(NC(=O)c2ccc([N+](=O)[O-])o2)ccc1NC(=O)c1cccs1,-82*
CC(C)(C)c1nnc(NC(=S)Nc2ccccc2)s1,-167*
Cc1nc(C(F)(F)F)ccc1C(=O)Nc1ccc2ccccc2n1,-94*
CCOc1ccc2oc(C(=O)Nc3ccc4c(c3)OCO4)c(C)c2c1,-176*
N/C(=N\OC(=O)c1cccc(Cl)c1)c1cccnc1,-114*
CCCCNC(=O)c1ccc(Cn2c(=S)[nH]c3c([nH]c4ccc(OC)cc43)c2=O)cc1,105
Cc1cc(C)c2nc(N3CCN(C(=O)c4ccco4)CC3)sc2c1,-115*
SMILES,aSyn UTR act
N#Cc1c(NC(=O)c2ccc([N+](=O)[O-])o2)sc2c1CCC2,-107*
O=C(NCCNc1ccccc1[N+](=O)[O-])c1cc(F)c(F)cc1Cl,-93*
Cc1cc(N2CCOCC2)nc2ccc(NC(=S)NC(C)C)cc12,-93*
c1ccc(-c2csc(Nc3cccnc3)n2)nc1,-218*
CCn1c(SCc2nc3ccccc3[nH]2)nnc1-c1cnccn1,-90*
CC1CCCCC1NC(=O)/C=C/c1nc2ccccc2s1 (centres undefined),-148*
Cn1cc(Cl)c(-c2nc3ccccc3[nH]2)n1,-149*
O=C(Nc1nc(-c2ccc(F)cc2)cs1)C1CCCO1 (centres undefined),-97*
Cc1ccc(C(=O)CSc2ccccn2)cc1,-191*
CC(C)(C)c1ccc(NC(=O)COC(=O)C2(C)CC2(Cl)Cl)cc1 (centres undefined),-138*
CC(C)n1cnc2cc(NC(=O)c3ccco3)ccc21,-71*
COC(=O)c1ccc(COc2ccc(/C=N/Nc3cccc(C(=O)O)c3)cc2)cc1,-84*
CCC(=O)Oc1oc(-c2ccccc2)nc1C=Nc1ccccc1OC,-63*
COc1ccc(NC(=S)Nc2ccc3snnc3c2)cc1,-107*
COc1cc2c(cc1NC(=O)c1ccccc1F)CCCC2,-270*
N/C(=N\OC(=O)c1cc([N+](=O)[O-])ccc1Cl)c1cccnc1,88
Clc1ccc(-c2cnc3n2CCC3)cc1,-103*
CC(/C=N/NC(=O)c1nn(C)c(C)c1Br)=C\c1ccccc1,-122*
Cc1cc(C(=O)Nc2ccc(N3CCCC3)c(Cl)c2)ccc1[N+](=O)[O-],-62*
CCCCOc1cccc(-c2cc(C(=O)NNC(=S)NCC)c3ccccc3n2)c1,-69*
CN(C)c1ccc(CNc2ncc(Br)cc2Br)cc1,-98*
C=CCN=c1scc(C)n1/N=C/c1ccc(O)c(O)c1,-156*
CCCCOc1ccc(C(=O)Nc2ccc3c(c2)OCO3)cc1,-93*
Clc1ccccc1CSc1nc2ccncc2[nH]1,-79*
CCOC(=O)c1ccc(NC(=O)C2C3CCCCC32)cc1 (centres undefined),-184*
SMILES,aSyn UTR act
Cc1ccc(/C=C2\SC(N3CCCCC3)=NC2=O)cc1,-176*
Oc1ccccc1C1NN=C(c2ccccc2)S1 (centres undefined),-80*
CCN(CC)c1ccc(/C=N/NC(=O)c2cccc(S(=O)(=O)N3CCOCC3)c2)c(O)c1,129
O=C(NCc1ccccc1)c1cccc(COc2ccccc2Cl)c1,-87*
Cc1ccc(-c2cc(C(=O)NC3CCCCC3)no2)cc1,-163*
COc1ccc(Cl)cc1NC(=O)CN(C)CC(=O)Nc1ccccc1N1CCOCC1,112
COc1ccc2c(c1)c1nnc(SC)nc1n2C,-68*
CC(C)(C)c1ccc(-n2ncc3c2CCCC3NC(=O)c2cnccn2)cc1 (centres undefined),-68*
O=C(/C=C/Nc1cccc([N+](=O)[O-])c1)c1ccco1,-283*
Cc1ccc(C(=O)NC(=S)Nc2cccc3nsnc23)cc1,-100*
Cc1nc(Nc2ccc3c(c2)OCCO3)c2c(C)c(C)sc2n1,-72*
C/C(=N/Nc1nc(C)cc(-c2ccccc2)n1)c1ccco1,-76*
COc1ccc(C(=O)N=c2sc3ccccc3n2C)cc1,-193*
